Activity calls are given as the source filed them. The call rests on the fitted dose curve; in most records, active means well fitted curve in the direction sought with a large enough effect; inconclusive means small, poorly fitted or top-dose-only effect, or effect the other way, or another doubt; inactive means no such curve, though single readings can be large or run the other way.

Beta-2 adrenergic receptor (Homo sapiens), sequence (P07550 whole entry, looked up): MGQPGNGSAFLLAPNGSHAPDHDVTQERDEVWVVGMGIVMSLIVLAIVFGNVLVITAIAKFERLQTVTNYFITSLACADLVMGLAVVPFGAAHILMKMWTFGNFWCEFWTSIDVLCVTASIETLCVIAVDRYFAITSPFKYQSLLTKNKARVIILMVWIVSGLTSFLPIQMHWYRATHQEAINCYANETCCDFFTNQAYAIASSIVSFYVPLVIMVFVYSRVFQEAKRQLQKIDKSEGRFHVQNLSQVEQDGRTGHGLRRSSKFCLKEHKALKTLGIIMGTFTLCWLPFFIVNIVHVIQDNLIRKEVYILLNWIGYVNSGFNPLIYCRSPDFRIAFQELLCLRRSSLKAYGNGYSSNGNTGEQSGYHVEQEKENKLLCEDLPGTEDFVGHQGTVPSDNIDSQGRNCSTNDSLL

This test addresses Beta-2 adrenergic receptor (Homo sapiens) (UniProt P07550). Nature of the test: qHTS validation assay of beta-arrestin-biased ligands of beta2-adrenergic receptor (AID 485366). The note with it: cell-based beta-arrestin recruitment to ADRB2, qHTS; series mostly up to 46.1 µM. From the text: NIH Molecular Libraries Probe Production Network [MLPCN]
NIH Chemical Genomics Center [NCGC]
PI: Bryan Roth and Bob Lefkowitz
The concept of biased agonism is an emerging concept of molecular pharmacology which proposes that seven transmembrane receptors (7TMRs) or G protein-coupled receptors (GPCRs), exist in multiple signaling conformations and complexes and that ligands (either agonists or antagonists) can induce signaling biased responses for distinct signal transduction cascades.
Furthermore, accumulating evidence over the last decade has drawn attention to a novel function of beta-arrestins as signal transducers that scaffold various signaling molecules upon activation of 7TMRs. […] This beta-arrestin-biased signaling presumably leads to distinct physiological outcomes from those by G protein activation.
Additionally, the active receptor conformations which […] on this beta-arrestin signaling are likely different from those activating G protein signaling
The goal of this screening project will be to discover and optimize novel beta-arrestin-biased ligands for beta2-AR signaling. A luminescent cell-based assay for beta2-AR-mediated agonism, known as the Tango assay, has been validated in which ligand binding of a recombinant beta2-AR and subsequent recruitment of a recombinant beta-arrestin lead to the release of the transcriptional activator tTA, which upregulates transcription of a tTA-responsive luciferase gene. […] Compounds were screened as a concentration-titration series that ranged from 46 microM to 0.6 nM.
NCGC Assay Protocol Summary:
Tango cells were dispensed into white, solid, tissue-culture-treated 1536-well plates at 1500 cells/well in DMEM, containing 1% fetal bovine serum (FBS). Then, 23 nL of compounds or DMSO were delivered to each well using a pin tool. Plates were incubated at 37 degrees C, 5% CO2 for 18 hr. Then 2.5 uL luminescent substrate mix (in-house prepared: 150 mM Tris-Cl, pH 7.6, 3 mM MgCl2, 1% Triton X-100, 5 mM DTT, 0.5 mM CoA, 0.15 mM ATP, 0.44 mM D-luciferin, final concentrations) was added to each well. Plates were then incubated for 15 minutes at room temperature, and subsequently measured on a ViewLux plate reader for luminescent signal using a clear filter with a 10 second exposure and 2x binning. The %Activity was determined from the corrected luminescence values.
Concentration-response curves were fitted to the signals arising from the resulting luminescence. The concentration-effect curves were then classified based on curve quality (r2), response magnitude and degree of measured activity, and compounds were subsequently categorized based on their curve class.
Keywords: biased agonism, beta2-AR, beta-arrestin, GPCR, 7TMR, Tango, luminescence, MLSMR, MLPCN, NIH Roadmap, qHTS, NCGC
Background: qHTS replaces the single test concentration by a dilution series.
In the case of `NC[C@@H]1O[C@H](C23CC4CC(CC(C4)C2)C3)Cc2c1ccc(O)c2O`, the molecule was called inactive. With `O=C(/C=C/c1ccc(O)c(O)c1)OCCc1ccccc1`, the call was inactive. The entry for `CCCCC/C=C\CC(O)/C=C/c1cccc(CC(O)CCCCO)n1` (stereo not given) is “inactive”; for `C#C[C@]1(O)CC[C@H]2[C@@H]3CCC4=Cc5oncc5CC4(C)[C@H]3CCC21C` (stereo not given in full) it is “inactive”; for `CN=c1nc(-c2ccccc2)n(-c2ccccc2)s1` it is “inactive”.

`COc1ccccc1N1CCN(CCN(C(=O)c2ccc(I)cc2)c2ccccn2)CC1`: the call was inactive.

Take `Clc1ccc(N2CCN(Cc3cc4ccccn4n3)CC2)cc1`: the outcome was inactive.

As for `O=C(c1cc(O)c(O)c([N+](=O)[O-])c1)c1ccccc1F`, the molecule was called inactive. With `COc1cccc(OC)c1OCCNCC1COc2ccccc2O1` (stereo not given), the call was inactive. The entry for `COc1cc2nc(N3CCN(C(=O)OCc4ccccc4)C(C(=O)NC(C)(C)C)C3)nc(N)c2cc1OC` (stereo not given) is “inactive”. For the molecule `COc1ccccc1CNCCCCCCNCCCCCCCCNCCCCCCNCc1ccccc1OC`, the molecule was called inactive. Regarding `CSc1nc(N)c2ncn([C@@H]3O[C@H](COP(=O)(O)OP(=O)(O)OP(=O)(O)O)[C@@H](O)[C@H]3O)c2n1`, the molecule was classed as inactive.

Regarding `O=C(O)CNC(=O)C(CS)Cc1ccccc1` (stereo not given), the molecule was classed as inactive. Turning to `O=C(O)CC1CCCc2ccccc2C1O` (stereo not given), the molecule was called inactive.

Consider `NC(=S)c1ccc[n+]([C@@H]2O[C@@H](COP(=O)([O-])OP(=O)(O)OC[C@H]3O[C@@H](n4cnc5c(N)ncnc54)[C@H](OP(=O)(O)O)[C@@H]3O)C(O)C2O)c1` (stereo not given in full), for which the molecule was classed as inactive. Take `Cn1c(=O)c2[nH]c(-c3ccccc3)nc2n(C)c1=O`: the result was inactive.

For `NC[C@H]1O[C@@H](n2cnc3c(N)ncnc32)[C@H](O)[C@@H]1O`, the call was inactive. Take `O=c1[nH]c2cc([N+](=O)[O-])c([N+](=O)[O-])cc2[nH]c1=O`: the outcome was inactive.

In the case of `Nc1ncnc2c1c(I)cn2[C@@H]1C[C@H](N)[C@@H](O)[C@H]1O`, the call was inactive.

Consider `OC[C@H]1O[C@@H](n2cnc3c(Nc4ccccc4)ncnc32)[C@H](O)[C@@H]1O`, for which the result was inactive.

In the case of `COc1ccc(/C=C/C(=O)Nc2ccccc2C(=O)O)cc1OC`, the result was inactive.

On to `CN(C)C(N)=NCCC[C@H](N)C(=O)O`, for which the outcome was inactive. The entry for `N#C/C(=C\c1ccc(O)c(O)c1)C(=O)NCCCc1ccccc1` is “inactive”. Turning to `Oc1ccccc1O`, the result was inactive. The entry for `O=C(Nc1ccccc1)c1cc([N+](=O)[O-])ccc1Cl` is “inactive”; for `CC(N)C(=O)OC(C)(C)Cc1ccc(Cl)cc1` (stereo not given) it is “inactive”. For `CCCCCCCC/C=C\CCCCCCCC(=O)NCCO`, the call was inactive. The result for `C[N+](C)(CCCCCC[N+](C)(C)CCCN1C(=O)c2cccc3cccc(c23)C1=O)CCCN1C(=O)c2cccc3cccc(c23)C1=O` reads “inactive”; that for `NO`, “inactive”.

`CC1OC1P(=O)(O)O` (stereo not given): the molecule was classed as inactive. With `CNCC[C@H](Oc1ccc(C(F)(F)F)cc1)c1ccccc1`, the call was inactive. As to `CCCCC#Cc1nc(NC)c2ncn([C@@H]3O[C@H](CO)[C@@H](O)[C@H]3O)c2n1`, the result was inactive. On to `Ic1ccc(N2CCN(Cc3c[nH]c4ncccc34)CC2)cc1`, for which the call was inactive. Consider `COc1ccc(NC(=O)/C=C/c2ccc(Cl)cc2)cc1`, for which the call was inactive.

Consider `O=C(c1ccc(OCCCc2cnc[nH]2)cc1)C1CC1`, for which the call was inactive. For the molecule `Nc1nc(SCc2ccc([N+](=O)[O-])cc2)c2ncn([C@@H]3O[C@H](CO)[C@@H](O)[C@H]3O)c2n1`, the result was inactive. With `COc1ccccc1N1CCN(CCCCNS(=O)(=O)c2cccc3c(N(C)C)cccc23)CC1`, the molecule was called inactive. In the case of `C=CC(C)=C[C@@]1(C)SC(=O)C(C)=C1O`, the outcome was inactive. The entry for `CN1C2CC(OC(=O)[C@H](CO)c3ccccc3)CC1C1OC12` (stereo not given in full) is “inactive”; for `O=c1[nH]c2cc(Cl)c(Cl)cc2[nH]c1=O` it is “inactive”.

These data come from PubChem BioAssay (NCATS).
